An excerpt weighted towards active compounds, which were near 4.1% of everything screened.
Anthrax LF prot: blocks Bacillus anthracis lethal factor protease; multiplex microsphere protease cleavage assay, LF; AID 588501; P15917; actives 0.12% (n = 360,000); inhibition, % at 10 µM; in the data active means inhibition above about 30%; inconclusive means no clear call, values can overlap the other calls; further: plate controls were buffer without enzyme for full effect and enzyme alone for no effect
BoNT F protease: BoNT F light chain protease inhibition | Multiplex microsphere protease cleavage assay, flow cytometry | inhibition, % at 10 µM | actives 0.22% (n = 360,000); in the data active means inhibition above about 35%, passing the limit was not always enough; inconclusive means no clear call, values can overlap the other calls; further: plate controls were buffer without enzyme for full effect and enzyme alone for no effect
MazEF act: MazEF (E. coli) toxin RNase activation | FAM/BHQ RNA-DNA oligo cleavage fluorescence, 5 h | activation, % at 20 µM | actives 0.32% (n = 350,000) | P0AE70; in the data active means activation above about 50%
Target sequence (P0AE70 whole entry, looked up): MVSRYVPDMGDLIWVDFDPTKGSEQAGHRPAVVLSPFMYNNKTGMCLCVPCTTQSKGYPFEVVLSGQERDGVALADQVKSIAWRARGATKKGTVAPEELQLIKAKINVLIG
VHR inh abs: blocks human VHR1 dual specificity phosphatase; P51452; recombinant VHR phosphatase, pNPP absorbance; inhibition, % at 13.3 µM; actives 0.52% (n = 290,000); in the data active means inhibition above about 50%
Target sequence (P51452 whole entry, looked up): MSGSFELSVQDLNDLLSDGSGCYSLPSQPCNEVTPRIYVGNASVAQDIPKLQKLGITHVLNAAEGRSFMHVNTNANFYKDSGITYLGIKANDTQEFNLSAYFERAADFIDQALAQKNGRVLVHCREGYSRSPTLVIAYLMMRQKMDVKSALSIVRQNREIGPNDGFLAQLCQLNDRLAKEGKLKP
BoNT-A LC inh2: inhibitors of Botulinum neurotoxin A light chain protease. multiplex microsphere protease substrate cleavage, flow cytometry. inhibition, % at 10 µM. actives 0.17% (n = 360,000); in the data active means inhibition above about 30%; inconclusive means no clear call, values can overlap the other calls; further: plate controls were buffer without enzyme for full effect and enzyme alone for no effect
Autofluor counter: compound fluorescence in toxin protease inhibitor counterscreen; compound autofluorescence counterscreen, microsphere flow cytometry; stronger effect = higher value; fluorescence intensity (no concentration beside the values); actives 3.1% (n = 360,000); in the data active means fluorescence intensity above about 16000; inconclusive means no clear call, values can overlap the other calls
BoNTA LC inh 2: inhibitors of botulinum neurotoxin A light chain protease; inhibition, % at 10 µM; actives 10% (n = 150); multiplex microsphere protease cleavage assay, flow cytometry; shares compounds with BoNT-A LC inh2; in the data active means inhibition above about 24%
Anthrax LF CP2: Bacillus anthracis lethal factor protease inhibition | shares compounds with BoNT-A LC inh2 | multiplex microsphere protease cleavage assay | inhibition, % at 10 µM | actives 7% (n = 150) | AID 602327
BoNTF LC inh 2: BoNT/F light chain protease inhibition; inhibition, % at 10 µM; shares compounds with BoNT-A LC inh2; multiplex microsphere protease cleavage assay, flow cytometry; actives 7% (n = 150)
The depositor's hits bear a star; ? = inconclusive; . = not tested or not shown. Unless noted, no stated cut-off is given here; in the data, active means inhibition above about 25%; inactive means the rest.

SMILES | Anthrax LF prot | BoNT F protease | MazEF act | VHR inh abs | BoNT-A LC inh2 | Autofluor counter | BoNTA LC inh 2 | Anthrax LF CP2 | BoNTF LC inh 2
CCN(CC)C(=O)C1CCCN(Cc2ccc(F)c(F)c2)C1 (stereo not drawn) | -2 | 0 | 1 | 10 | 2 | 11009 | . | . | .
CCCCN1C(=O)NC(=O)C2(Cc3ccccc3N3CCOCC32)C1=O (stereo not drawn) | -5 | 14 | -10 | 17 | 3 | 8997 | . | . | .
O=C(COC(=O)c1cncc(Br)c1)NC12CC3CC(CC(C3)C1)C2 | 58* | 8 | . | . | 72* | 4039 | 29* | 30* | 3
CCN(CC)S(=O)(=O)c1ccc(C(=O)NCc2ccc3c(c2)cc(C)n3C)cc1 | -83 | -98 | -10 | 15 | 81* | 1295 | 3 | 0 | 9
COc1cc([N+](=O)[O-])ccc1NC(=O)COC(=O)CCS(=O)(=O)c1ccc(C)cc1 | 6 | 10 | 0 | . | 6 | ? | . | . | .
CC1(C(=O)NS(=O)(=O)C2CC2)CCN(C(=O)c2ccc3c(c2)OCO3)C1 (stereo not drawn) | -6 | 0 | . | . | -1 | 3976 | . | . | .
COc1ccccc1N1CCN(c2ccc3c(c2)S(=O)(=O)c2cccc(C(=O)NCc4cccc(F)c4)c2C3=O)CC1 | -10 | -3 | -1 | . | 0 | 3870 | 2 | -2 | -4
Cc1ccc(S(=O)(=O)Nc2ccc(N3CCOCC3)cc2)cc1C | 12 | 8 | -5 | 25 | -4 | 2858 | . | . | .
Cn1c(SCC(=O)NC2CCS(=O)(=O)C2)nc2ccccc21 (stereo not drawn) | -1 | 10 | 7 | . | 2 | 2784 | . | . | .
COc1ccc(C(CNC(=O)C(CCSC)NC(=O)c2ccccc2Cl)N2CCCC2)cc1 (stereo not drawn) | 7 | 43* | -1 | . | -15 | 15232 | -5 | 1 | 14
Cn1ccc2c(-c3ccc(C(N)=O)cc3)cc3c(c21)C1CCC3C1 (stereo not drawn) | 6 | -5 | . | . | 0 | 6175 | 1 | 2 | 4
Cc1cc2c(=O)n(C)c(SCC(=O)Nc3cccc(F)c3)nc2s1 | -1 | 1 | 2 | 30 | -1 | 6255 | . | . | .
CCCCn1c(N)c(N(CCOC)C(=O)COC(=O)COc2cc(C)c(Cl)cc2C(C)C)c(=O)[nH]c1=O | -2 | 0 | 0 | . | 1 | ? | . | . | .
CSc1cnc2c(=O)[nH]c(=O)n(C)c2n1 | 0 | 25 | -4 | 39 | 2 | 2143 | . | . | .
Cn1ccc2c(-c3ccc(CO)cc3)cc3c(c21)C1CCC3C1 (stereo not drawn) | 7 | -14 | . | . | 5 | 5459 | 4 | 2 | 7
COc1ccc(Cc2c(-c3ccc(OC)c(OC)c3)nc3c(C)cc(Br)cn23)c(C)c1 | 20 | -3 | . | . | 32* | 7593 | 11 | 8 | -2
COc1ccc([N+](=O)[O-])cc1NCC(=O)Nc1cc(S(=O)(=O)N2CCCCC2)ccc1C | 2 | -10 | -5 | . | -1 | 3704 | . | . | .
CC(C)(C)SCCNS(=O)(=O)c1ccccc1 | 4 | 2 | 6 | 19 | 0 | 7227 | . | . | .
COc1ccc(-c2cc3c(c4c2ccn4C)C2CCC3C2)cc1F (stereo not drawn) | 17 | -6 | . | . | 17 | 3355 | 4 | -2 | -14
COC(=O)c1cccc(NC(=O)c2cnn(C)c2)c1 | 4 | 0 | 5 | . | 0 | 5610 | . | . | .
Cc1cc2ccccc2n1CCNC(=O)C(C)(C)C | 12 | -16 | -14 | -12 | 96* | 2350 | 11 | 10 | 11
Cc1ccc(N(Cc2ccccc2F)S(C)(=O)=O)c(C)c1 | -3 | -3 | -7 | 13 | -1 | 4999 | . | . | .
CCOc1ccccc1NC(=O)c1cnccn1 | -2 | -2 | 5 | -12 | -1 | 4300 | . | . | .
Fc1ccc(-c2nc3ccc(Br)cn3c2Cc2ccsc2)cc1 | 25 | -3 | . | . | 32* | 6185 | 14 | 11 | 0
O=C(NC1CCCCC1)c1cccc2c1C(=O)c1ccc(N3CCC(Cc4ccccc4)CC3)cc1S2(=O)=O | 34* | 14 | -693 | . | 26 | 5311 | 8 | 8 | 12
SMILES | Anthrax LF prot | BoNT F protease | MazEF act | VHR inh abs | BoNT-A LC inh2 | Autofluor counter | BoNTA LC inh 2 | Anthrax LF CP2 | BoNTF LC inh 2
O/N=C(/CCc1ccccc1)C1(O)CCCCC1 | 2 | 5 | -3 | 14 | 1 | 7896 | . | . | .
CN(N=Nc1cccc([N+](=O)[O-])c1)c1ccccc1 | 2 | -16 | 10 | 10 | -1 | 4156 | . | . | .
CC(C)NC(=S)NN=C1c2ccccc2-c2ccccc21 | 1 | -3 | -2 | 17 | 0 | 3149 | . | . | .
COc1ccc(-c2nc3c(Cl)cc(C(F)(F)F)cn3c2Cc2ccsc2)cc1OC | -5 | -1 | . | . | 3 | 5804 | 15 | -2 | 13
Cc1ccccc1OCC(=O)Nc1ccc(S(=O)(=O)Nc2ccccn2)cc1 | 2 | -2 | 2 | 0 | 0 | 2517 | . | . | .
Fc1ccc(-c2nnc3ccccn23)cc1 | -1 | -6 | 0 | -1 | -1 | 2599 | . | . | .
Cc1cc2cc(CNC(=O)c3ccc(S(=O)(=O)N4CCCC4)cc3)ccc2n1C | -91 | -106 | -11 | 7 | 80* | 1376 | 4 | 4 | 13
CN=c1nc(-c2ccccc2)n(-c2ccccc2)s1 | 0 | 48* | -17 | . | 3 | 4486 | 4 | -4 | 23
CCOc1ccccc1Nc1nnc(C)c(=O)[nH]1 | 1 | -6 | -15 | 5 | -2 | 7155 | . | . | .
CCc1ccc(N2CN(CCc3ccccc3)CNC2=S)cc1 | ? | -16 | 2 | -4 | 0 | 3708 | . | . | .
CN(C)/C=C(/C(=O)c1ccc(Cl)cc1Cl)S(=O)(=O)c1ccc(Cl)cc1 | -2 | 8 | 3 | 0 | 0 | 9207 | . | . | .
Cc1[nH]c2ccccc2c1C(=O)COC(=O)c1ccccc1O | 0 | -2 | 12 | . | -1 | 3305 | 5 | 4 | 16
Cn1ccc2c(-c3ccc(C(F)(F)F)cc3)cc3c(c21)C1CCC3C1 (stereo not drawn) | -12 | 2 | . | . | 2 | 5818 | 2 | -2 | -6
Cc1cc2cc(CNC(=O)c3ccc(S(=O)(=O)N4CCCCC4)cc3)ccc2n1C | -81 | -78 | -15 | -30 | 80* | 1944 | 2 | -2 | -2
Cc1ccc(C#CC[N+](C)(C)CC#Cc2ccccc2)cc1 | -1 | -5 | 7 | 7 | 4 | 4756 | . | . | .
Cc1ccc(NC(=O)N2CCC(c3nc4c(nnn4Cc4cccc(Cl)c4)c(=O)[nH]3)CC2)cc1 | -2 | -10 | -7 | 13 | 0 | 9870 | . | . | .
Cc1ccccc1-c1cc2c(c3c1ccn3C)C1CCC2C1 (stereo not drawn) | 9 | -13 | . | . | 6 | 5502 | 4 | 1 | -4

Screening data deposited in PubChem BioAssay by several laboratories.
